Screening data from PubChem.
JMJD2A Tudor inh = qHTS Assay for Inhibitors of JMJD2A-Tudor Domain | Lysine-specific demethylase 4A (Homo sapiens), O75164 | AlphaScreen JMJD2A-Tudor / H3K4me3 peptide binding | Potency, µM (doses to about 114 µM), for the others: at the highest dose activity change, negative = inhibition, hits mostly inhibitors | 390,000 tested, 4.4% active | AID 504339, 2011; further: on the % scale 0 is the no-effect control and ±100 the full control effect; nearly all actives have a fitted effect of over 50% in size
PLK1 PBD block = qHTS for Inhibitors of PLK1-PDB (polo-like kinase 1 - polo-box domain): Primary Screen; 360,000 tested, 2.8% active; Potency, µM, without a hit: max response, negative = inhibition, actives largely listed as inhibitors; Serine/threonine-protein kinase PLK1 (Homo sapiens), P53350; Plk1 PBD binding of FITC phosphopeptide, fluorescence polarization; AID 720504, 2013; further: series mostly up to about 57 µM; on the % scale 0 is the no-effect control and ±100 the full control effect; nearly all actives have a fitted effect of over 65% in size
Target sequence (P53350 whole entry, looked up, the tested form may be a part): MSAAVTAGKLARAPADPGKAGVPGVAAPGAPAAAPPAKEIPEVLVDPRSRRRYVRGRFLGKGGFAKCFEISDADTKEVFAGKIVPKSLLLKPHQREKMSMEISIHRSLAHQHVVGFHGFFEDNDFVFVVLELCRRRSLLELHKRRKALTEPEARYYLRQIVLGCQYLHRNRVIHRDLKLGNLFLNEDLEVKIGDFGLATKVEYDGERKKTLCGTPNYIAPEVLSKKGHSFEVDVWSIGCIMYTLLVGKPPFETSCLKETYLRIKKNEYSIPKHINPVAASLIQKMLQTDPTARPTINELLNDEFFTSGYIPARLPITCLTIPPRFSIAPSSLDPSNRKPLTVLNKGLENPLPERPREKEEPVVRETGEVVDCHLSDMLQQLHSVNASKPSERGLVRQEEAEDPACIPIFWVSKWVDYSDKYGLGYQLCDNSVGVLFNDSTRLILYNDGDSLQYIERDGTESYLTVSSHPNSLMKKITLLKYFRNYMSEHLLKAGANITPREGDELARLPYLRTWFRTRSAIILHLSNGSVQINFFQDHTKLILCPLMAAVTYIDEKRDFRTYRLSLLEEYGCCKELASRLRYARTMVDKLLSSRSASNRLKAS
BAZ2B inh = qHTS Assay for Inhibitors of BAZ2B. AlphaScreen BAZ2B-H3K14Ac peptide displacement. Potency, µM (series often up to 114 µM), for inactives: at the highest dose activity change, negative = inhibition, most hits filed as inhibitors. 360,000 tested, 4.4% active; further: on the % scale 0 is the no-effect control and ±100 the full control effect; nearly all actives have a fitted effect of over 60% in size
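AlphaScreen displacement: compounds (up to 110uM) incubated 30 min at room temperature with a preformed 50 nM BAZ2B/50 nM biotinylated H3K14Ac peptide complex in PBS pH 7.4 with Tween-20. Donor and acceptor beads at 10 ug/mL final added, 20 min light-protected before reading.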
G9a inh = qHTS Assay for Inhibitors of Histone Lysine Methyltransferase G9a. AID 504332, 2011. 350,000 tested, 8.8% active. G9a H3K9 monomethylation, AlphaScreen, 2 h. Potency, µM (series often up to 102 µM), inactives show at the highest dose activity, negative = inhibition, usual class: inhibitors. Histone-lysine N-methyltransferase EHMT2 (Homo sapiens), Q96KQ7; further: on the % scale 0 is the no-effect control and ±100 the full control effect; nearly all actives have a fitted effect of over 75% in size
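G9a (20 nM) was preincubated 15 min with compound, then reacted 2 h at room temperature with 500 nM biotin-H3K9 peptide and 20 µM SAM. Monomethyl-H3K9 detected by AlphaScreen using anti-H3K9me1 antibody.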
HP1b binding inh = HTS for Inhibitors of HP1-beta Chromodomain Interactions with Methylated Histone Tails; Chromobox protein homolog 1 (Homo sapiens), P83916; AlphaScreen HP1-beta / biotin-H3K9me3 peptide binding; Potency, µM (top dose mostly 114 µM), without a hit: at the highest dose activity change, negative = inhibition, most hits filed as inhibitors; 390,000 tested, 0.56% active; further: nearly all actives have a fitted effect of over 70% in size
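AlphaScreen: HP1-beta (50 nM) preformed 30 min with biotin-H3(1-18)K9me3 peptide (50 nM) in PBS pH 7.4, 0.01% Tween-20. Compound added for 30 min at RT, then streptavidin donor/nickel chelate acceptor beads (10 ug/mL) for 30 min.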
Sfp inh = qHTS Assay for Inhibitors of Bacillus subtilis Sfp phosphopantetheinyl transferase (PPTase); AID 1490, 2009; 310,000 tested, 3.5% active; Biochemical Sfp PPTase activity, qHTS; 4'-phosphopantetheinyl transferase ffp (Bacillus subtilis), Q9F4F7; Potency, µM, for the others: largest response in the series, negative = inhibition, usual class: inhibitors;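 further: the enzyme is Sfp with the accession as filed and its product quenches rhodamine fluorescence; 0% = enzyme reaction without inhibitor and -100% = no enzyme wells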
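Compounds were incubated with enzyme (final 15 nM) for 15 min at room temperature before substrate addition started the reaction. Fluorescence at 525 nm excitation, 598 nm emission was recorded immediately and after 30 minutes.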
* = called active by the depositor; ? = inconclusive; · = no result given; ! = not confirmed by another sample; [ ] = remark or other dose. Most compounds without a hit are left out; they make up all but 12% or so of the library. The call rests on the fitted dose curve; in most records, active means well fitted curve in the direction sought with a large enough effect; inconclusive means small, poorly fitted or top-dose-only effect, or another doubt; inactive means no such curve, though single readings can be large; an effect the other way counts as inactive or inconclusive. Potency means the concentration at half of the fitted maximal effect.

SMILES	JMJD2A Tudor inh	PLK1 PBD block	BAZ2B inh	G9a inh	HP1b binding inh	Sfp inh
COc1ccc(S(=O)(=O)Cc2ccc(C(=O)N3CCN(c4cc(Cl)ccc4C)CC3)o2)cc1	-23%	-11%	0%	25µM*	9%	-20%
COC(=O)c1cc(-c2cccc([N+](=O)[O-])c2)c2c(=O)[nH]c(=O)n(C)c2n1	-31%	30µM*	-6%	19%	4%	7%
COC(=O)C/C=C\[C@H](C)[C@H](CO)NS(=O)(=O)c1ccc(C)cc1	·	·	·	·	·	3%
O=C(CCc1ccccc1)NNC(=S)NC(=O)c1ccccc1	28µM*	27µM*	2%[57.1 µM]	4.5µM*	-4%	?
CCOc1cc(S(=O)(=O)NC2CCCCCC2)ccc1F	21%	0%	-32%	-4%[59 µM]	48%	19%
O=C(C1=NN[C@@H]2C(=O)N(c3ccccc3C(F)(F)F)C(=O)[C@H]12)c1cnccn1	-2%	1%	-23%	?	65%	4%
COc1cccc(C2c3[nH]c4ccccc4c3CCN2Cc2cnn(C)c2)c1 (centres undefined)	?	-6%	?	·	-12%	-3%
COc1ccccc1NC(=O)Cn1c(=O)n(CCC(=O)NCC2CCCO2)c(=O)c2cc(OC)c(OC)cc21 (centres undefined)	-9%	·	3%	-5%[59 µM]	30%	·
COCCN(CC(=O)NC1CCCCC1)C(=O)CSc1nc2ccccc2o1	-3%	-5%	-4%	12%[12.7 µM]	26%	8%
O=C(Nc1ccccc1N1CCCC1)c1ccc(Br)o1	?	-3%	?	4.5µM*	5%	-1%
C[C@@H]1CN([C@H](C)CO)C(=O)CCCn2cc(nn2)CO[C@H]1CN(C)C(=O)Nc1ccccc1	·	-10%	·	·	·	·
CN1CCN(S(=O)(=O)c2ccc(N3CCc4ccccc4C3)nc2)CC1	8.9µM*	7.5µM*	-38%	-31%	-16%	11%
O=C(CSc1ccc(F)cc1)Nc1nnc(-c2ccco2)o1	?	-14%	35µM*	1%[0.501 µM]	38%	·
Nc1nc(NC(=O)c2ccc(F)cc2)ns1	?	30µM*	-8%	-33%[12.7 µM]	19%	·
COc1ccc(C2=NNC(c3cc(Cl)cc4c3OCOC4)C2)c(O)c1 (centres undefined)	·	·	-1%	50µM*	·	9%
O=Cc1nc(-c2ccccc2Cl)n2ccccc12	-7%	-1%	-6%	1%[59 µM]	12%	7%
O=S(=O)(c1cccc2nsnc12)N1CCc2ccccc21	?	-2%	71µM*	?	-14%	-8%
CN(C(=O)CSc1nc(-c2ccccc2)c(-c2ccccc2)o1)C1CCS(=O)(=O)C1 (centres undefined)	?	30µM*	?	?	?	6%
COc1ccc2c(c1)Cc1sc(NC(C)=O)nc1-2	-25%	-21%	-31%	-27%[12.7 µM]	16%	20µM*
NC(=O)C1CCN(CC(=O)NC(=O)NC2CCCC2)CC1	-6%	-4%	-6%	-7%	32%	13%
CCOC(=O)c1c(C(=O)OCC)c(C)n(N2C(=O)CSC2=S)c1C	-16%	?	-37%	-35%[59 µM]	15%	16µM*
CO[C@H]1COC(=O)[C@H](C)NC(=O)[C@@H](C)COC(=O)[C@H]2CCCN2C(=O)C/C=C\[C@H]1C	·	·	·	·	·	10%
CCOC(=O)C1C(=O)NC(SCC(=O)Nc2nccs2)=C(C#N)C1c1ccccc1OCC (centres undefined)	56µM*	2.7µM*	-35%	1.6µM*	?	14µM*
Cc1ccc(S(=O)(=O)Nc2nc(-c3ccccc3)cs2)cc1	-33%	?	?	?	-15%	17%
CC1CCCCC1NC(=O)COC(=O)c1c2c(nc3ccccc13)/C(=C\c1ccco1)CC2 (centres undefined)	45µM*	?	·	·	?	·
SMILES	JMJD2A Tudor inh	PLK1 PBD block	BAZ2B inh	G9a inh	HP1b binding inh	Sfp inh
O=C(NCCCCN1CCOCC1)c1cc2ccccc2o1	·	·	·	·	·	4%
C[C@@H](O)C1NC(=O)[C@H](CCCCN)NC(=O)c2cc([N+](=O)[O-])cc(F)c2NCCCC[C@@H](C(N)=O)NC1=O (some centres undefined)	-24%	-4%	-27%	?	18%	-1%
Cc1ccc(S(=O)(=O)N2CC=C(C(=O)NCc3ccc(F)cc3)CC2)cc1	·	·	5%	22µM*	·	?
CCOC(=O)CSc1nnc(-c2ccoc2C)n1-c1ccc(OCC)cc1	-27%	-14%	-33%	?	-7%	56µM*
CC[C@@]1([C@@H]2O[C@@H]([C@H]3O[C@@](O)(CO)[C@H](C)C[C@@H]3C)C[C@@H]2C)CC[C@@H]([C@]2(C)CCC3(C[C@H](O)[C@@H](C)[C@@H]([C@@H](C)[C@@H](OC)[C@H](C)C(=O)O)O3)O2)O1 (some centres undefined)	·	·	·	·	·	13%
Cc1ccc2nc(-c3ccc(C)o3)c(Nc3ccc4c(c3)OCO4)n2c1	-26%	·	·	·	19%	·
CCc1nnc2c(NCCc3ccc(OC)c(OC)c3)nc3ccccc3n12	32µM*!	27µM*	?	4%	10%	6%
Cc1nc(Cl)sc1C(=O)Nc1cccc2ccccc12	-6%	-6%	2%	6%[59 µM]	20%	1%
O=S(=O)(N/N=C\c1ccccc1O)c1ccc(Cl)cc1	-28%	-9%	-25%	?	14%	19%
O=C(COc1c(Cl)cccc1Cl)NN1C(=O)CSC1=S	?	19µM*	-16%	-9%	-2%	12%
NC(Cc1ccc(C(F)(F)F)cc1)c1csc(NC(=O)Nc2ccccc2Oc2ccccc2)n1 (centres undefined)	·	-4%	·	·	·	·
CCOc1ccc(CCNC(=O)CN2CCN(Cc3ccc(Cl)cc3)C2=O)cc1OCC	-6%	·	6%	19%[59 µM]	32%	·
CN1C(=S)SC(/[N+]([O-])=C/c2ccc(Cl)cc2)C1(C)C (centres undefined)	-7%	-3%	-2%	40%	-1%	4%
COc1ccc(Cl)cc1NC(=S)NCc1ccco1	?	-7%	?	9%[59 µM]	6%	10%
[O-][N+](=Cc1ccccc1)c1ccc(Cl)cc1	-22%	21µM*	·	·	1%	·
CCN(C(=S)NC(=O)CCc1ccccc1)c1ccccc1	?	?	-5%	8.9µM*	-3%	-25%
